From PubChem BioAssay (EPA / NIEHS) come the findings set out here.

The source made the active and inactive calls. How the source made its calls: active means hit-call score of the fitted dose curve at least 0.9, where 1 is the maximum; inactive means score below 0.9.

This test is described as follows: ATG_DR4_LXR_CIS: Attagene CIS-FACTORIAL HepG2 Assay for human Liver X Receptor (LXR), DR4 submotif (AID 2282929). The settings on record: HepG2 Attagene DR4 cis-reporter, mRNA transcription; actives raise or lower the signal. Summed up: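 HepG2, transient MRTU transfection, cis-element (DR4) promoter; 24 h compound exposure; total RNA → oligo(dT) RT → PCR → 6-FAM primer extension → HpaI cut → CE. Gain/loss vs DMSO, bidirectional fit.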
As to `CCc1c(Br)c(Br)c(Br)c(Br)c1Br`, the call was inactive.
For `O=C(CC(=O)C(F)(F)C(F)(F)F)C(F)(F)F`, the compound was called inactive.
Same read-out and setting: to `CCC(=O)OCCc1ccccc1` belongs “inactive”; to `FC(F)(F)C(F)(F)C(F)(F)C(F)(F)C(F)(F)C(F)(F)CCS`, “inactive”.
Take `O=C(O)C(F)(OC(F)(F)C(F)(OC(F)(F)C(F)(F)C(F)(F)F)C(F)(F)F)C(F)(F)F` (stereo not drawn): the compound was classed as inactive.
As for `Cc1cc(C)cc(O)c1`, the compound was classed as inactive.
As to `CN(C)Cc1ccccc1O`, the outcome was inactive.
On the same count and under the same terms, then `CC(CCl)OP(=O)(OC(C)CCl)OC(C)CCl` (stereo not drawn), with “inactive”; and `Cc1cccc(N(C)C)c1`, with “inactive”.
As to `Cc1ccc(S(=O)(=O)OCC(F)(F)C(F)(F)C(F)(F)C(F)(F)C(F)(F)C(F)F)cc1`, the result was inactive.
Consider `C=CC(=O)OCC(F)(F)C(F)(F)C(F)(F)C(F)(F)COC(=O)C=C`, for which the AC50 was 31.3 µM (active).
`CCCCCC=O`: the outcome was inactive.
Turning to `O=C(O)C(F)(F)C(F)(F)C(F)(F)C(F)(F)F`, the call was inactive.
On to `FC(F)(I)C(F)(F)C(F)(F)C(F)(F)I`, for which the compound was classed as inactive.
For the compound `O=C(OCCOCCOCCOC(=O)c1ccccc1)c1ccccc1`, the compound was called inactive.
For `CC(C)=CCCC(C)CCOC(=O)C(C)C` (stereo not drawn), the compound was classed as inactive.
On to `CCCCOCCOCCOC(=O)CCCCC(=O)OCCOCCOCCCC`, for which the compound was called inactive.
`CC(Cc1ccc(O)c(O)c1)C(C)Cc1ccc(O)c(O)c1` (stereo not drawn): the compound was called inactive.
`c1ccc(B(c2ccccc2)c2ccccc2)cc1`: the concentration at half-maximal activity (AC50) was 34.2 µM (active).
Turning to `COC(=O)C1CCC(C(=O)OC)CC1` (stereo not drawn), the compound was called inactive.
Take `O=S(=O)(O)c1ccc2ccccc2c1`: the call was inactive.
With `FC(F)(F)C(F)(F)CNCC(F)(F)C(F)(F)F`, the compound was classed as inactive.
Turning to `C=CC(=O)OCC(F)(F)C(F)(F)C(F)(F)C(F)(F)C(F)(F)C(F)(F)C(F)(F)F`, the compound was called inactive.

The AC50 is the concentration giving half of the maximal activity seen.
